# ChEMBL document CHEMBL2218924, “A broad activity screen in support of a chemogenomic map for kinase signalling research and drug discovery” (Biochem J, 2013)
# Columns and labels:
# [1] = biological target: Death-associated protein kinase 1 (Homo sapiens) (UniProt P53355); settings: at 10 µM
# [2] = biological target: T1, Serine/threonine-protein kinase DCLK2 (Homo sapiens) (UniProt Q8N568); settings: at 1 µM
# T1 sequence (whole entry): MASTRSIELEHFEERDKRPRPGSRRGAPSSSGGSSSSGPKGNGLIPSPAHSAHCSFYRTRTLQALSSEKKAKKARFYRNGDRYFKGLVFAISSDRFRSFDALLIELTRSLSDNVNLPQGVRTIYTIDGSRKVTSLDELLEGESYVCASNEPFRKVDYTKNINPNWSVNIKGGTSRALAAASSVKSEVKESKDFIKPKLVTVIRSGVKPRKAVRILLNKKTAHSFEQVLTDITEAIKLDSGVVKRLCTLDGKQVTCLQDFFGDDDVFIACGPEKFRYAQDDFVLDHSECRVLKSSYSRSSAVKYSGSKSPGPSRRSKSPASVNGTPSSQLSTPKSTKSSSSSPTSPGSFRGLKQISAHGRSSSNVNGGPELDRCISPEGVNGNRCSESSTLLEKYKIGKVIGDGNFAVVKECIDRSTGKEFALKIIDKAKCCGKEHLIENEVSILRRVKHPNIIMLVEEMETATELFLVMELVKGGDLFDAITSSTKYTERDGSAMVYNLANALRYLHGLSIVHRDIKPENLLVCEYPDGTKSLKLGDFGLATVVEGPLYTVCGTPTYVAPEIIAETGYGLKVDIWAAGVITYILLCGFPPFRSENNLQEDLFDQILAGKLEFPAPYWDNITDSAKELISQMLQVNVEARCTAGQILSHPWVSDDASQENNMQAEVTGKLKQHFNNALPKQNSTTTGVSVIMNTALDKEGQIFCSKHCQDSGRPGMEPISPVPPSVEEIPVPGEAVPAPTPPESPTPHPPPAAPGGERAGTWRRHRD
# [3] = biological target: T1, Serine/threonine-protein kinase DCLK2 (Homo sapiens); settings: at 10 µM
# [4] = biological target: T2, Discoidin domain-containing receptor 2 (Homo sapiens) (UniProt Q16832); settings: at 10 µM
# T2 sequence (whole entry): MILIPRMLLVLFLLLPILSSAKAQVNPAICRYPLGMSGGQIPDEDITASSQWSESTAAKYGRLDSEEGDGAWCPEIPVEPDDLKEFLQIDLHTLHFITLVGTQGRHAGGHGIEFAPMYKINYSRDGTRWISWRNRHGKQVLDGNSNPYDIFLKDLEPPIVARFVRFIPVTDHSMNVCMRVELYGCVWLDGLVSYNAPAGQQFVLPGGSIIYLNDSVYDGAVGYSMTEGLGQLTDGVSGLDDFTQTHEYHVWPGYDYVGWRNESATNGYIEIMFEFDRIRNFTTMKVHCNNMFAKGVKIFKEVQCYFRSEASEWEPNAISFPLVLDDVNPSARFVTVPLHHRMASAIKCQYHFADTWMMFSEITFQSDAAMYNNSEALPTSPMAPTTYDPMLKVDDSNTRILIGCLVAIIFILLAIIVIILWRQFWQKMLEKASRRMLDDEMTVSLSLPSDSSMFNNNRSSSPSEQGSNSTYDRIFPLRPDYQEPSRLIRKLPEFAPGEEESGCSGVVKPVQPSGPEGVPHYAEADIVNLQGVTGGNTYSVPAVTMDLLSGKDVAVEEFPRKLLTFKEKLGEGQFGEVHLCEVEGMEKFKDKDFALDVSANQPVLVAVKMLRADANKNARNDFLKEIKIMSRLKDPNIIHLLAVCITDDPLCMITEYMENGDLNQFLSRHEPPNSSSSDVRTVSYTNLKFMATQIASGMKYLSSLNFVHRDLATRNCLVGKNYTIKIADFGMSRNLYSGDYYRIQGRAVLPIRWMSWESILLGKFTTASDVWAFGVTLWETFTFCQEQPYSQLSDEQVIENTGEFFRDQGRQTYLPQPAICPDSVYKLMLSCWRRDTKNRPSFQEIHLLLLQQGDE
# [5] = biological target: T3, Myotonin-protein kinase (Homo sapiens) (UniProt Q09013); settings: at 1 µM
# T3 sequence (whole entry): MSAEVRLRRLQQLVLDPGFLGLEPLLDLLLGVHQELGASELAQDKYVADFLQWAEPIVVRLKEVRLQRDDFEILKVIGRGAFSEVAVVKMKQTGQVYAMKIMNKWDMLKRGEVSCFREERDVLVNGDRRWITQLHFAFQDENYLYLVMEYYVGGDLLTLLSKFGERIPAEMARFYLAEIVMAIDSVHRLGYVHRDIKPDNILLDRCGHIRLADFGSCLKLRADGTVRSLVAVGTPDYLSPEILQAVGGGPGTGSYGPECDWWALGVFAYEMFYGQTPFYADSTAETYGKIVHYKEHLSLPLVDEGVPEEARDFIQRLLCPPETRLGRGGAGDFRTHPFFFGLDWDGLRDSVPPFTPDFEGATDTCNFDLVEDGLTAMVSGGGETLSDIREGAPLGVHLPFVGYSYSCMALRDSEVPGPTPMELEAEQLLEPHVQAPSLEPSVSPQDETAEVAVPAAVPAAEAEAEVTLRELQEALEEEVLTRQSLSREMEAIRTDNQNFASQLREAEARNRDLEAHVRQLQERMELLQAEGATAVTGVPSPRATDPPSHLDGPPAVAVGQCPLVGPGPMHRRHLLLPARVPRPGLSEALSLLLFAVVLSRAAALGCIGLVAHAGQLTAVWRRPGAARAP
# [6] = biological target: T3, Myotonin-protein kinase (Homo sapiens); settings: at 10 µM
# [7] = biological target: T4, Serine/threonine-protein kinase 17A (Homo sapiens) (UniProt Q9UEE5); settings: at 1 µM
# T4 sequence (whole entry): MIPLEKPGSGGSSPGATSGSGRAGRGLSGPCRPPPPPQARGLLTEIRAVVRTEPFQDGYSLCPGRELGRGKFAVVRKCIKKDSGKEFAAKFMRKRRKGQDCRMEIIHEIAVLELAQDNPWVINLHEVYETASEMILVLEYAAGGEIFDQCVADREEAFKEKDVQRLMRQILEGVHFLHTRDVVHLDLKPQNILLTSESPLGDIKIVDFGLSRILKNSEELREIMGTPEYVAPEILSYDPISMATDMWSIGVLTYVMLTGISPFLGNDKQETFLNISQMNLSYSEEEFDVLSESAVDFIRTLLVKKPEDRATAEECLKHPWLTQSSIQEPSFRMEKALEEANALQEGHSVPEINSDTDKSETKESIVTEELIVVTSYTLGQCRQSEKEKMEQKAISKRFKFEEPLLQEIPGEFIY
# [8] = biological target: T4, Serine/threonine-protein kinase 17A (Homo sapiens); settings: at 10 µM
# [9] = biological target: Epidermal growth factor receptor (Homo sapiens) (UniProt P00533); settings: at 1 µM
# [10] = biological target: Epidermal growth factor receptor (Homo sapiens) (UniProt P00533); settings: at 10 µM
# [11] = biological target: T5, Ephrin type-A receptor 1 (Homo sapiens) (UniProt P21709); settings: at 1 µM
# T5 sequence (whole entry): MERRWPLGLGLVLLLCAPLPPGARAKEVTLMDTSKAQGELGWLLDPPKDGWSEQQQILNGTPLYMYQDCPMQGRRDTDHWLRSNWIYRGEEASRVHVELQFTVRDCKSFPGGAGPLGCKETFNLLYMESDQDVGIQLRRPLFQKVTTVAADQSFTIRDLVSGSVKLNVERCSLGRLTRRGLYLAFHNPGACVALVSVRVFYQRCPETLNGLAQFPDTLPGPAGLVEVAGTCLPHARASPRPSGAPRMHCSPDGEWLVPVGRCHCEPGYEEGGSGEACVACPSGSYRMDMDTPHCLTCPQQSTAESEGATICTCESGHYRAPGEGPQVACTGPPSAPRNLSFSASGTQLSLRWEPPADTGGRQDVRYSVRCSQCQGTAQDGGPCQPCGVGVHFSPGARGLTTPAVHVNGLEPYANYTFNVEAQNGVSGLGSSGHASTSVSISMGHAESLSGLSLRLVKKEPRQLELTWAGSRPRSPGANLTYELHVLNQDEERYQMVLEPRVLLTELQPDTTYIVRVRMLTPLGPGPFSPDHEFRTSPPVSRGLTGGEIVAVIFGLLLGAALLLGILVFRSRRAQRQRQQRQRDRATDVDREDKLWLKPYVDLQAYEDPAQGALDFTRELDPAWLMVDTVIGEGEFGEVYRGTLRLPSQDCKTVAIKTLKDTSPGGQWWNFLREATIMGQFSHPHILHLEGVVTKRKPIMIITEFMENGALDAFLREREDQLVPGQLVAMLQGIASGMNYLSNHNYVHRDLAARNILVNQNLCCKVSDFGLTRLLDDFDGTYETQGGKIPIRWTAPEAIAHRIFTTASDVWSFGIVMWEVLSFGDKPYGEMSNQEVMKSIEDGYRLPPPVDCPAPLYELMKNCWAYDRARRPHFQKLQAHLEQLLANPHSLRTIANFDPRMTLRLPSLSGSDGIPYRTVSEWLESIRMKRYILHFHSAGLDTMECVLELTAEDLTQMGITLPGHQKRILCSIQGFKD
# [12] = biological target: T5, Ephrin type-A receptor 1 (Homo sapiens); settings: at 10 µM
# [13] = biological target: Ephrin type-A receptor 2 (Homo sapiens) (UniProt P29317); settings: at 1 µM
# [14] = biological target: Ephrin type-A receptor 2 (Homo sapiens) (UniProt P29317); settings: at 10 µM
# [15] = biological target: Death-associated protein kinase 2 (Homo sapiens) (UniProt Q9UIK4); settings: at 1 µM
# [16] = biological target: Death-associated protein kinase 2 (Homo sapiens) (UniProt Q9UIK4); settings: at 10 µM
# [17] = biological target: T2, Discoidin domain-containing receptor 2 (Homo sapiens); settings: at 1 µM
# [18] = biological target: T6, Dual specificity tyrosine-phosphorylation-regulated kinase 2 (Homo sapiens) (UniProt Q92630); settings: at 1 µM
# T6 sequence (whole entry): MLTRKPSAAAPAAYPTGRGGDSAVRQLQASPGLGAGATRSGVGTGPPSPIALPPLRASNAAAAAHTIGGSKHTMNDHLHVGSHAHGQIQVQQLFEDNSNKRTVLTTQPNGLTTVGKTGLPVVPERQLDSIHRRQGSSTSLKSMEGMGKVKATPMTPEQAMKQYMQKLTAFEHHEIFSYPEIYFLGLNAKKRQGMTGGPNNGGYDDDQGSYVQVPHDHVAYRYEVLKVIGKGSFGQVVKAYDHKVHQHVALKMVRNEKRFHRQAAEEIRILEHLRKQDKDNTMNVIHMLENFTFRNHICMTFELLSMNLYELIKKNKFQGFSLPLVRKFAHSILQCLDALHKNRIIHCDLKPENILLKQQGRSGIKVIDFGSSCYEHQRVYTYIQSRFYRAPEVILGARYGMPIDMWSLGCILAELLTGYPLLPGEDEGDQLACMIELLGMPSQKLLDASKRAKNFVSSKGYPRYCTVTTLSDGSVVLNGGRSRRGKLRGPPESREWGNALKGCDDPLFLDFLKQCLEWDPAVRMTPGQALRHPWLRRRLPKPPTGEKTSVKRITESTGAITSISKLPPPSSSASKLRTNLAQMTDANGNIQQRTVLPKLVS
# [19] = biological target: T6, Dual specificity tyrosine-phosphorylation-regulated kinase 2 (Homo sapiens); settings: at 10 µM
# [20] = biological target: T7, Ephrin type-A receptor 3 (Homo sapiens) (UniProt P29320); settings: at 1 µM
# T7 sequence (whole entry): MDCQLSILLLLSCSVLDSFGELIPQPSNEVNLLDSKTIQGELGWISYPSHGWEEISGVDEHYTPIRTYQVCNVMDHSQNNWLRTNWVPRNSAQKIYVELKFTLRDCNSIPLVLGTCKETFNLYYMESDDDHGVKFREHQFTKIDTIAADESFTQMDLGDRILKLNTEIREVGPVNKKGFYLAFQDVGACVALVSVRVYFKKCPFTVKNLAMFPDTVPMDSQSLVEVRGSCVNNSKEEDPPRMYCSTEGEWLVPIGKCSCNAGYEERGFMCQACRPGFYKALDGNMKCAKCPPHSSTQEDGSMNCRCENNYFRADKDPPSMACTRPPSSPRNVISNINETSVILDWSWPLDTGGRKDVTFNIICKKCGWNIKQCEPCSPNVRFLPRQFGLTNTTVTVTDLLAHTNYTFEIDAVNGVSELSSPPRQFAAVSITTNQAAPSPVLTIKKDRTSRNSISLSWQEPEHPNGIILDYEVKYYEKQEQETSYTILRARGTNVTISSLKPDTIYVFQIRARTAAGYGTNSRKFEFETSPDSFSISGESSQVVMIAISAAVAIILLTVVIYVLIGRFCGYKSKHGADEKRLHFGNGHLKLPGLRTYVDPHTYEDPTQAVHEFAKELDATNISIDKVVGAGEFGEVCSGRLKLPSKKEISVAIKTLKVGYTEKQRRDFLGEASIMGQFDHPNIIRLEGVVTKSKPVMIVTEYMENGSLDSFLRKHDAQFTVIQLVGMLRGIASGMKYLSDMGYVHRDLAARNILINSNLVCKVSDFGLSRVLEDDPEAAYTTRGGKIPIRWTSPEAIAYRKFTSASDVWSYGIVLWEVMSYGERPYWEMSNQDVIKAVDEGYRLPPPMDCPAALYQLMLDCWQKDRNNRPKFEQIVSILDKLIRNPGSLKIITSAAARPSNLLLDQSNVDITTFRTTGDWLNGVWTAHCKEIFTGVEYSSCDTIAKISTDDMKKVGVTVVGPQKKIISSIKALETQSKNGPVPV
# Chain of Ephrin type-A receptor 2 (Homo sapiens) (P29317 whole entry): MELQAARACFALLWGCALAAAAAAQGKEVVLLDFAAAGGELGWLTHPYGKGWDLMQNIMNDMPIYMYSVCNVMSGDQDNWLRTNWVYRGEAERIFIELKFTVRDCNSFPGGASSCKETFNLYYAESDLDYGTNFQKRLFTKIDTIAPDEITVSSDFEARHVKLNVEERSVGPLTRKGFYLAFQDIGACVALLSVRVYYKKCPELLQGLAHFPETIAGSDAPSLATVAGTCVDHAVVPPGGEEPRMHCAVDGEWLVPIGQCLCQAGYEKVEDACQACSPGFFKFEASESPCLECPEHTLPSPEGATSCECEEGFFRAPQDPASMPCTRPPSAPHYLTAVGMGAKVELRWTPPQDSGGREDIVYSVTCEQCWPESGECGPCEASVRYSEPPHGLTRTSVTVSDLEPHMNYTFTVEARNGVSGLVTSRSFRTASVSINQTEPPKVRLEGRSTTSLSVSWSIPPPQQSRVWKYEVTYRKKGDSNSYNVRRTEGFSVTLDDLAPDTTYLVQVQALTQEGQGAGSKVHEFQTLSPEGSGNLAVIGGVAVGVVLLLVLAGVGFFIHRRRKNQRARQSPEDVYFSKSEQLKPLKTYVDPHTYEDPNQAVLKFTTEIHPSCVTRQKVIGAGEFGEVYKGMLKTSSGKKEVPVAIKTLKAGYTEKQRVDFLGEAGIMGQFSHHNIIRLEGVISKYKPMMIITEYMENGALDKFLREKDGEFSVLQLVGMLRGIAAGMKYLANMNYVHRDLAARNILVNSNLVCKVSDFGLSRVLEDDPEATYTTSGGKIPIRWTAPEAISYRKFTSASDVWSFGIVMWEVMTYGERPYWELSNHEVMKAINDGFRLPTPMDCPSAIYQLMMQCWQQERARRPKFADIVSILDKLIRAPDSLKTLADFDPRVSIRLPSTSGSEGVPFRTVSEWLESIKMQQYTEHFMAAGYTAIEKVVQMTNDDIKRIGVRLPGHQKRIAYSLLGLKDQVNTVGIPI
# Chain of Death-associated protein kinase 2 (Homo sapiens) (Q9UIK4 whole entry, looked up, the tested form may be a part): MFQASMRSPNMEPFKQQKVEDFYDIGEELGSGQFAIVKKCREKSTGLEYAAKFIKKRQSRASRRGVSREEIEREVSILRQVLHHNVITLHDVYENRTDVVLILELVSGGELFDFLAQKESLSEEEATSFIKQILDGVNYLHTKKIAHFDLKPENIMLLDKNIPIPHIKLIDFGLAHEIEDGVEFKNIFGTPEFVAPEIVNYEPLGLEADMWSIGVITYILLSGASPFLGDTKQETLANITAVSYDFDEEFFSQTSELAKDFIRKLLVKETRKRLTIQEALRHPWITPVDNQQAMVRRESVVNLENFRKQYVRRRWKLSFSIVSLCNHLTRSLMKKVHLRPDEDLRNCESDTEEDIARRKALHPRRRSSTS
# Chain of Death-associated protein kinase 1 (Homo sapiens) (P53355 whole entry, looked up): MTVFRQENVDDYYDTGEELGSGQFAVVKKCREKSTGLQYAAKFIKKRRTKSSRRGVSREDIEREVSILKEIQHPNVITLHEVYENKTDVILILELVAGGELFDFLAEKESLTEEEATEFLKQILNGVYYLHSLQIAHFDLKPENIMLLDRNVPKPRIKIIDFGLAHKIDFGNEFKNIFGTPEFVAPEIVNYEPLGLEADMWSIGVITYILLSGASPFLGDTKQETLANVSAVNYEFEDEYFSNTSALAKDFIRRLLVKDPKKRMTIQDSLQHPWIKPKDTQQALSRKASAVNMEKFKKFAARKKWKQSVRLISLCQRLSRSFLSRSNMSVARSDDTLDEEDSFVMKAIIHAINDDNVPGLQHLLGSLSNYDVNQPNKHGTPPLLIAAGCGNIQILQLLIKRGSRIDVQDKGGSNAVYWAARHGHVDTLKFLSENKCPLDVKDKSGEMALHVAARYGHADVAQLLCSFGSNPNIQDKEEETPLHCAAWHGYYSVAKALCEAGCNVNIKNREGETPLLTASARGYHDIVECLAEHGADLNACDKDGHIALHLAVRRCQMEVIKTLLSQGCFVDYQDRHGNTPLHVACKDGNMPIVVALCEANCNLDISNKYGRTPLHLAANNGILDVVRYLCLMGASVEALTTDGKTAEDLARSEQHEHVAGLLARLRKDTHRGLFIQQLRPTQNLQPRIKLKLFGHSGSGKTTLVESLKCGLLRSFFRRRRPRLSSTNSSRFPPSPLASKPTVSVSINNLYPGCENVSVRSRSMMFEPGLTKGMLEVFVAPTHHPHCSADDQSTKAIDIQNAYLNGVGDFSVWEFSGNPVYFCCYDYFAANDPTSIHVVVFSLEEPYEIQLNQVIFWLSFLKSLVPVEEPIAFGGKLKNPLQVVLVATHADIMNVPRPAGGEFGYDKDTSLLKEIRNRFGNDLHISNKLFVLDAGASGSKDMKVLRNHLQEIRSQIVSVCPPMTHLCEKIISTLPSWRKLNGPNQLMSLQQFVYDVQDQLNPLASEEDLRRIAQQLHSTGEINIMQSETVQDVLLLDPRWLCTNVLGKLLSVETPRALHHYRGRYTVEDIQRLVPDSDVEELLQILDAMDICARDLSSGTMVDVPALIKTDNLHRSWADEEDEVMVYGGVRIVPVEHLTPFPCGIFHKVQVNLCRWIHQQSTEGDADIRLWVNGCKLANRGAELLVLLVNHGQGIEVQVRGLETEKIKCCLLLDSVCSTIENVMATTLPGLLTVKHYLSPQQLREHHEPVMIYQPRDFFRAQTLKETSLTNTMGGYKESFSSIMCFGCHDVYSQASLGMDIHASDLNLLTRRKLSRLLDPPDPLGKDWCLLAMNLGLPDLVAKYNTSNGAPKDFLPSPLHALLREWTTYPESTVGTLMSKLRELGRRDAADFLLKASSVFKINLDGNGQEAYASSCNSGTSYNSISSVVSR
# Chain of Epidermal growth factor receptor (Homo sapiens) (P00533 whole entry): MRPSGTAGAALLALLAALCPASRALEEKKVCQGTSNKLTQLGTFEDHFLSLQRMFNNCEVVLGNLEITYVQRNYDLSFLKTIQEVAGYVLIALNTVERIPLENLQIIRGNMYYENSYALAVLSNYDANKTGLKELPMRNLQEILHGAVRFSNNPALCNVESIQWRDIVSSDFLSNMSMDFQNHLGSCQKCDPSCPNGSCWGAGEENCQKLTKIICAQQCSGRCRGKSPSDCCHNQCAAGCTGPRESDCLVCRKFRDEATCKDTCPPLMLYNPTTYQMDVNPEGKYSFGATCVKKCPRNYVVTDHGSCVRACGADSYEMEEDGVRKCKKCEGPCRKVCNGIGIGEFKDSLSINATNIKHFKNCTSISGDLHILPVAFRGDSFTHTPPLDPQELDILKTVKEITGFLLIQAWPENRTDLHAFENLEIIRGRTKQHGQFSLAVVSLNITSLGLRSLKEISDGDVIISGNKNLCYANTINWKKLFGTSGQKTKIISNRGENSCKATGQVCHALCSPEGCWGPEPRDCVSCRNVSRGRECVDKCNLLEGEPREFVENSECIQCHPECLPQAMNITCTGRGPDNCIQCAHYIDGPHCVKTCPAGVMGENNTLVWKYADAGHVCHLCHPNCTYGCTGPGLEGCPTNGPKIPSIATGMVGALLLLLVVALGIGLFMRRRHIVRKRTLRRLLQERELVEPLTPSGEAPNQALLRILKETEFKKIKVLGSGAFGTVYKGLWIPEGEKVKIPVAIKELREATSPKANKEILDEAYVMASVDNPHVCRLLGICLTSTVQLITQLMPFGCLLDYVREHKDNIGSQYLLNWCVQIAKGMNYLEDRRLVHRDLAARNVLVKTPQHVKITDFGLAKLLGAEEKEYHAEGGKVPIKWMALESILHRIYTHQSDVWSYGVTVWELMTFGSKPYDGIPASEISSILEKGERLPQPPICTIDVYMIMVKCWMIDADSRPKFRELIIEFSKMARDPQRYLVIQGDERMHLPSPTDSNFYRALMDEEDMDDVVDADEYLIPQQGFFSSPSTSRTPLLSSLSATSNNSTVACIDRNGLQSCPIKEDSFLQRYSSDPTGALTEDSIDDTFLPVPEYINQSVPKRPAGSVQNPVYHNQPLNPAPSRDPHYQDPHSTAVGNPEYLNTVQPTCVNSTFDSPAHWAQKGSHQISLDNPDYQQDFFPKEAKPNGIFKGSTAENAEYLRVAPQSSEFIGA
SMILES,residual activity [1],residual activity [2],residual activity [3],residual activity [4],residual activity [5],residual activity [6],residual activity [7],residual activity [8],residual activity [9],residual activity [10],residual activity [11],residual activity [12],residual activity [13],residual activity [14],residual activity [15],residual activity [16],residual activity [17],residual activity [18],residual activity [19],residual activity [20]
COc1cc2ncnc(Nc3cccc(Cl)c3)c2cc1OC,100%,122%,85%,74%,103%,113%,103%,48%,-5%,-3%,42%,7%,89%,37%,,,,,,
CC(C)[C@H](CO)Nc1nc(Nc2cc(N)cc(Cl)c2)c2ncn(C(C)C)c2n1,80%,94%,95%,88%,87%,90%,,,,,95%,11%,88%,29%,99%,97%,95%,94%,74%,93%
CCN(CC)CCNC(=O)c1c(C)[nH]c(/C=C2\C(=O)Nc3ccc(Cl)cc32)c1C,31%,68%,24%,44%,52%,68%,3%,2%,,,82%,37%,,73%,63%,16%,,78%,37%,
CC(C)c1nn(-c2c(Cl)cccc2Cl)c2nc(Cc3ccc(OCCO)cc3)[nH]c(=O)c12,91%,73%,74%,94%,,87%,96%,,,,105%,73%,96%,103%,92%,97%,98%,96%,106%,94%
COc1cc2nccc(Oc3ccc(NC(=O)Nc4cc(C)on4)c(Cl)c3)c2cc1OC,69%,99%,104%,0%,100%,148%,,,,,10%,6%,-3%,-3%,,,1%,,,1%
O=c1cc(N2CCOCC2)oc2c1ccc1ccccc12,84%,83%,87%,105%,,,92%,71%,,,91%,87%,,95%,92%,80%,106%,97%,65%,92%
